DT40 TDP1 no CPT = qHTS for Inhibitors of human tyrosyl-DNA phosphodiesterase 1 (TDP1): qHTS in cells in absence of CPT; hit rate 15% among 420,000; DT40 Tdp1-/- hTDP1 cells, no CPT, ATP luminescence, 48 h; AID 686978, 2013; Potency, µM (top dose mostly 46.2 µM), for inactives: at the highest dose activity change, negative = growth inhibition, actives largely listed as inhibitors; further: nearly all actives have a fitted effect of over 55% in size
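Growth of hTDP1-complemented DT40 Tdp1-knockout cells is measured by ATP luminescence after at least 48 hr compound exposure at 37 °C, with DMSO substituting for the 20 nM CPT used in the parallel screen.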
VDR inh = vitamin D3 receptor (human) inhibition | P11473 | VDR-SRC2-3 peptide fluorescence polarization, 2 h | Potency, µM, for the others: max response, negative = inhibition, actives largely listed as inhibitors | hit rate 0.93% among 400,000
Target sequence (P11473 whole entry, looked up): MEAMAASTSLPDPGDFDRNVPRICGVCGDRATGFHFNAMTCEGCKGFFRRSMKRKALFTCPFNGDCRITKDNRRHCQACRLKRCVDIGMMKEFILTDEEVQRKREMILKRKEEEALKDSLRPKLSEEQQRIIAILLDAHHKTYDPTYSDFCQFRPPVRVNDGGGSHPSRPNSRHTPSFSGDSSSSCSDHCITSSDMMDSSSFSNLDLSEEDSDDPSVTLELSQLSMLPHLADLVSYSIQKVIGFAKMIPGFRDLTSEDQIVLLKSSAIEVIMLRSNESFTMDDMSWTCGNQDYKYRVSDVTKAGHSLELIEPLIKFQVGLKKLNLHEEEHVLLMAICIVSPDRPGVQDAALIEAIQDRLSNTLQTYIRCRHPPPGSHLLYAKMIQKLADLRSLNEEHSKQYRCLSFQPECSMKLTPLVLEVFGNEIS
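Compounds are added to VDR with labelled SRC2-3 coactivator peptide and held 2 h at room temperature. Inhibition of the VDR–peptide interaction is then read as a change in fluorescence polarization.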
KAT2A inh = inhibitors of human GCN5L2 histone acetyltransferase; hit rate 0.21% among 390,000; Potency, µM (top dose mostly 58.9 µM), inactives show top-dose activity change, negative = inhibition, usual class: inhibitors; Q92830; GCN5L2 HAT assay, ThioGlo1 CoA-SH fluorescence; AID 504327
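Compounds, pin-transferred from DMSO stocks, meet 20nM GCN5L2 for 15 min before the reaction begins with H3(1-25) peptide (75uM) and acetyl-CoA (70uM). Thiol-reactive ThioGlo1 reports CoA release over 20 min at room temperature.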
PLK1 PBD inh = blocks phosphopeptide binding to human PLK1 polo-box domain | hit rate 2.8% among 360,000 | Plk1 PBD binding of FITC phosphopeptide, fluorescence polarization | Potency, µM, without a hit: max response, negative = inhibition, hits mostly inhibitors; further: series mostly up to about 57 µM; nearly all actives have a fitted effect of over 65% in size
TDP1 block = TDP1 (human) enzyme inhibition; Q9NUW8; recombinant TDP1, AlphaScreen DNA substrate cleavage; Potency, µM (series often up to 130 µM), inactives show at the highest dose activity change, negative = inhibition, usual class: inhibitors; hit rate 0.28% among 350,000; AID 485290; further: nearly all actives have a fitted effect of over 40% in size
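Tdp1 1 nM final; 15 min RT w/ cpd; substrate 15 nM, 5 min; beads 10 ug/ml, 10 min; AlphaScreen read. Neg ctrl: no enzyme.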
TDP1 cell CPT = DT40-hTDP1 cell growth loss with CPT; chicken DT40 Tdp1-/-;hTDP1 cells + 20 nM CPT, ATP luminescence, 48 h; Potency, µM (titrated, usually from 46.2 µM), for inactives: top-dose activity change, negative = growth inhibition, actives largely listed as inhibitors; hit rate 12% among 420,000; further: nearly all actives have a fitted effect of over 55% in size
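Chicken DT40 Tdp1-/- cells stably complemented with human TDP1 were seeded at 400 cells/well in medium containing 20 nM camptothecin, exposed to pin-transferred compounds, and grown at 37 °C for at least 48 hr. Viability was read as ATP luminescence.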
* = called active by the depositor; ? = inconclusive; . = no result shown; [ ] = dose if it differs, or a comment. A selection: hits, their analogues and other compounds. The true share with any hit is near 18%. The call rests on the fitted dose curve; in most records, active means well fitted curve in the direction sought with a large enough effect; inconclusive means small, poorly fitted or top-dose-only effect, or another doubt; inactive means no such curve, though single readings can be large; an effect the other way counts as inactive or inconclusive. On the % scale 0 is the no-effect control and ±100 the full control effect; potency means the concentration at half of the fitted maximal effect.

SMILES	DT40 TDP1 no CPT	VDR inh	KAT2A inh	PLK1 PBD inh	TDP1 block	TDP1 cell CPT
COc1cccc(CNC(=O)Cn2c(=O)n3nc(-c4cccc(F)c4)nc3c3ccccc32)c1	-13.4%	11.1%	2.1%	.	2.6%	-5.7%
COc1ccc([C@H]2N[C@]3(CCCN(Cc4ccc(C)cc4)C3=O)[C@H]3C(=O)N(Cc4ccccc4)C(=O)[C@@H]23)cc1	16.4µM*	.	.	-12.7%	.	?
CCC(C)(C)NC(=O)C(c1sccc1C)N(Cc1ccco1)C(=O)c1csnn1 (stereo unspecified)	16.4µM*	-12.8%	-3.5%	0.7%	.	16.4µM*
NS(=O)(=O)c1ccc(NC(=O)COc2ncnc3sccc23)cc1	3.3%	-7.4%	1.1%	-0.6%	2.5%	-11.9%
COCCCNC(=O)CSc1nc2cc3c(cc2c(=O)n1CCCCCC(=O)NCCc1ccc(OC)c(OC)c1)OCO3	-9.5%	15.7%	-0.7%	.	4.4%	11.8%
COc1cc(CN2CCC(CCC(=O)NC3CC3)CC2)cc(Cl)c1OC	9.9%	7.3%	-5.5%	-2.9%	.	2.3%
CC(/C=C1\SC(=S)N(CCC(=O)Nc2ccc(O)cc2)C1=O)=C\c1ccccc1	18.4µM*	0.3%	-2.9%	-0.9%	4.4%	18.4µM*
COC(=O)c1c(-c2cccnc2)csc1NC(=O)c1ccc2c(c1)OCO2	23.1µM*	89.1µM*	-5.1%	-28.8%	1.1%[56.1 µM]	?
CCc1nccn1CCC(=O)NC1CC(C)(C)Cc2c1cnn2-c1ccc(C)cc1 (stereo unspecified)	?	5.7%	-5.8%	4.6%	3.5%	?
CCC(=O)c1ccc(N2CCN(C(=O)c3cccc(F)c3)CC2)c(F)c1	13µM*	5.1%	-5.0%	-12.8%	3.7%	?
CCN(CC)CC#CCOC(=O)[C@@](O)(c1ccccc1)C1CCCCC1	.	1.5%	6.8%[21.4 µM]	.	11.3%[21 µM]	.
CC(=O)Nc1ccc(NC(=O)CSc2cn(CC(=O)N(C(C)C)C(C)C)c3ccccc23)cc1	?	2.3%	-4.2%	.	2.6%	-29.2%
CC(=O)C[C@@H]1OC[C@H](C(C)C)N1S(=O)(=O)c1ccc(C)cc1	?	.	.	1.5%	.	?
O=[N+]([O-])c1cccc(C2Nc3ccccc3CO2)c1 (stereo unspecified)	?	.	.	6.5%	.	1.0%
CCOC(=O)c1cc(C)n(CC2CCC(C(=O)Nc3cccc(Cl)c3)CC2)c1C (stereo unspecified)	16.4µM*	6.5%	-14.3%	.	4.7%	?
CCOc1ccc(Oc2c(/C=N/NC(N)=O)c(C)nn2-c2ccccc2)cc1	?	3.1%	-2.9%	1.1%	6.9%	-1.8%
Cc1cccc(Cn2c(-c3cccc(Br)c3)nc3ccccc32)c1	16.4µM*	-3.2%	1.4%	.	-2.6%	18.4µM*
COc1cc(OC)cc(C(=O)N(Cc2ccco2)Cc2cccs2)c1	?	4.1%	.	.	3.1%	?
CC1CC(C)C(=O)C(C(CC2CC(=O)NC(=O)C2)OC(=O)CC(=O)c2ccccc2)C1 (stereo unspecified)	0.411µM*	-7.1%	.	1.3%	.	0.366µM*
COc1ccccc1CN(C)C(=O)COC(=O)c1cc(C)oc1C	?	-9.6%	-1.2%	-1.4%	3.2%	-20.7%
CCCN(CCC)CCNC(=O)c1cc(Sc2ccc(Cl)cc2)nc2ccccc12	18.4µM*	0.7%	9.5%	.	2.6%	16.4µM*
O=c1oc2ccccc2cc1-c1nc(-c2cccs2)cs1	?	2.9%	-7.1%	11.2µM*	.	-15.7%
O=C(Cc1ccc([N+](=O)[O-])cc1)N/N=C/c1ccc([N+](=O)[O-])o1	9.2µM*	-2.5%	-15.4%	-10.3%	3.1%	10.3µM*
O=C(NCCCN1CCN(c2ccccc2F)CC1)C1CCN(S(=O)(=O)c2cccs2)CC1	?	-2.7%	-11.4%	-11.3%	5.9%	12.6µM*
CCN1c2ccccc2-c2nc(SCC(=O)Nc3cccc(C)c3C)ncc2S1(=O)=O	20.6µM*	-5.4%	-10.0%	.	-5.3%	?
SMILES	DT40 TDP1 no CPT	VDR inh	KAT2A inh	PLK1 PBD inh	TDP1 block	TDP1 cell CPT
CCC(=O)c1ccc(N2CCN(C(=O)c3ccc(Br)cc3)CC2)c(F)c1	10.3µM*	10.9%	?	-2.9%	-3.9%	20.6µM*
Cn1c(=O)[nH]c(=O)c2c1nc(N1CCCCCC1)n2CCOc1ccccc1	23.1µM*	-5.0%	2.2%	-21.5%	5.6%	-26.1%
Brc1ccc(-c2csc3[n+]2CCCCC3)cc1	?	-3.2%	-2.7%	-12.0%	-3.7%	-3.7%
COc1cc(Nc2ccc(S(N)(=O)=O)cc2)c([N+](=O)[O-])nc1[N+](=O)[O-]	?	-9.2%	-29.0%	-8.5%	.	16.4µM*
CC1CC(Nc2ccccc2)c2ccccc2N1C(=O)c1cccnc1 (stereo unspecified)	4.61µM*	9.0%	-7.1%	-4.7%	5.0%	9.2µM*
CCOC(=O)N1CCN(S(=O)(=O)c2ccc(C(=O)Nc3nnc(C)o3)cc2)CC1	-2.1%	-8.8%	-0.1%	-12.6%	2.6%	2.8%
COc1ccc(-c2cnc3c(NC=O)cc(-c4ccccc4)cn23)cc1OC	0.92µM*	.	.	-8.2%	.	0.92µM*
COc1ccc(C2C(C#N)=C(N)Oc3cc(C)n(Cc4ccco4)c(=O)c32)cc1 (stereo unspecified)	-10.4%	?	-1.7%	-28.4%	2.0%	-5.9%
CC(CC(=O)Nc1ccc(F)cc1)S(=O)(=O)c1ccc2c(c1)NC(=O)CO2 (stereo unspecified)	17.8%	-9.3%	-0.4%	-23.4%	3.0%	-14.6%
Oc1ccccc1-c1nc(/C=C/c2ccccc2Cl)nn1-c1ccccc1	.	7.5%	-10.7%	.	-5.8%	.
O=C(Cn1c(=O)c2cccn2c2ccc(F)cc21)N1CCN(c2ccc(F)cc2)CC1	?	15.4%	-23.3%	-8.7%	2.7%	?
CCCN1CNc2c(c(=O)[nH]c(=S)n2CCc2ccc(Cl)c(Cl)c2)C1	?	-15.7%	.	.	-7.3%	?
c1ccc(-c2csc3ncnc(N4CCOCC4)c23)cc1	?	-2.0%	-0.4%	-9.5%	5.6%	-12.4%
CC(=O)OCC(NC(=O)C(C)NC(=O)OC(C)(C)C)C1OC(n2ccc(=O)[nH]c2=O)C(OC(C)=O)C1OC(C)=O (stereo unspecified)	.	-9.8%	.	.	.	.
CCCC(=O)Nc1ccccc1-c1nnn(CC(=O)Nc2ccc(OCC)cc2)n1	20.6µM*	13.0%	-5.6%	0.8%	5.0%	?
